A selection: hits, their analogues and other compounds. The true share with any hit is near 4.1%.
IDE cell activ: activators of human insulin-degrading enzyme in cells. P14735. HEK cells, FAbeta-B cleavage, fluorescence polarization; 0% vehicle, 100% cell-free pure enzyme wells. activation, % at 5.96 µM. actives 0.073% (n = 340,000). AID 493087;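 active = activation above the mean of all tested compounds plus 3 SD, set per screening campaign, cut at about 17% in these data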
IDE inh: inhibits human insulin-degrading enzyme in HEK cells; actives 0.41% (n = 320,000); inhibition, % at 5.59 µM; FAbetaB cleavage, fluorescence polarization; P14735; AID 434962;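 active = percent inhibition above the average of all tested compounds plus 3 SD, set per screening campaign, cut at about 16% in these data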;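 also: IDE supplied by intact live HEK cells; FP after avidin binding of uncleaved biotin substrate so inhibition keeps polarization high; 0% = DMSO wells and 100% = 60 µM reference IDE inhibitor Ii1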
CaV13 ICDI inh: Disruptors of the CACNA1D IQ motif to Ca2+-dependent inactivation inhibitor domain association, primary screening, Förster resonance energy transfer in intact living … | inhibition, % at 12.3 µM | HEK cells, CFP/YFP FRET ICDI-IQ, plate reader, 10 min; percent FRET-ratio fall versus neutral wells | actives 0.098% (n = 340,000) | AID 743397;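 active = mean replicate inhibition of at least 30% and at least 1% of replicates passing that level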;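 also: 0% = median of the neutral control wells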
ALR inh: inhibitors of human sulfhydryl oxidase ALR | actives 3.8% (n = 290,000) | AID 485317 | inhibition, % (test concentration not listed) | purified ALR, DTT oxidation, H2O2 HRP-luminol luminescence | P55789;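 active = mean replicate inhibition above about 79%, with every replicate also reaching it, limit read from the data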
PolyA inhibitor: blocks polyadenylation in yeast reporter cells | actives 0.02% (n = 300,000) | S. cerevisiae SKY197-pL101 polyadenylation reporter, beta-gal luminescence; efflux-impaired pdr1/pdr3 knockout yeast; score 100 = 6 SD above DMSO | activity score, % at 12 µM;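 active = lowest replicate activity score at least 50, where 100 means six control SD above control mean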;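 also: yeast exposed to compound for 9 h at 30 °C; higher score means more reporter readthrough which indicates perturbed polyadenylation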
PfM18AAP inh: blocks P. falciparum M18 aspartyl aminopeptidase; inhibition, % at 7.35 µM; actives 1.2% (n = 290,000); recombinant PfM18AAP, H-Glu-NHMec fluorogenic cleavage;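 active = inhibition above the campaign mean inhibition over all tested compounds plus 3 SD, cut at about 28% in these data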;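 also: 0% = plate median of test compound wells and 100% = 2 mM ZnCl2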
* = called active by the depositor; ? = inconclusive; / = not tested or not shown.

SMILES	IDE cell activ	IDE inh	CaV13 ICDI inh	ALR inh	PolyA inhibitor	PfM18AAP inh
COc1cccc(C(=O)Nc2ccccc2N2CCCC2)c1	1	-2	-4	98*	-17	-1
O=C(CCSc1ccc(Cl)cc1)NCc1ccccn1	3	1	-6	-18	4	-2
Cc1noc(C)c1CSc1nc2ccccc2n1CCc1ccccc1	3	-6	-3	95*	-19	2
Cc1ccc(S(=O)(=O)N(C)CC(=O)Oc2ccc(-c3nnco3)cc2)cc1	-2	2	-4	/	-1	/
O=C(O)c1cnc(-c2ccccc2)nc1Sc1ccccc1Cl	0	3	-7	98*	1	-7
O=C(NC(Cc1c[nH]c2ccccc12)C(=O)O)OCC1c2ccccc2-c2ccccc21 (stereo unspecified)	/	/	-10	/	/	/
O=C(Nc1ccc(Oc2ccccc2)cc1)c1cnc2n(c1=O)CCS2	1	0	-3	-2	18	-1
CN(C)c1ccc(/C=N/NC(=O)c2ccccn2)cc1	3	-1	-21	87*	-1	5
Cc1cc(NC(=O)c2ccoc2C)ccc1Br	5	-1	-6	89*	/	/
N#Cc1ccccc1OCC(=O)Nc1c(C(=O)C2CC2)oc2ccccc12	8	-4	-4	90*	4	-6
C=CCc1c(C)nc2c(C)cccc2c1SC(=N)N	6	8	-5	100*	4	-1
COc1ccc(-c2nc(NC3=NCCCCC3)sc2C)cc1	7	1	-5	98*	2	1
CC(C)c1ccc(C(=O)NN2CCOCC2)cc1	0	0	/	3	10	2
CN(CC(=O)Nc1ccc(F)cc1)C(=O)CN1C(=O)c2cccc([N+](=O)[O-])c2C1=O	5	-2	-6	-16	/	/
NS(=O)(=O)c1ccc(NNC(=O)c2ccccc2C(=O)O)cc1	/	-1	-6	36	16	16
O=C(N/N=C/c1ccc(O)cc1)c1cc[n+](Cc2ccccc2)cc1	4	-8	-3	99*	-1	2
O=C(N/N=C/c1ccccc1O)NC12CC3CC(CC(C3)C1)C2	7	-2	-10	28	-44	-9
Cc1cc(NS(=O)(=O)c2ccc(NC(=O)C(F)(F)F)cc2)nc(C)n1	1	-5	-2	-8	-23	2
CCOc1ccc(CN(C(=O)c2cccs2)C2CCS(=O)(=O)C2)cc1 (stereo unspecified)	3	0	-6	3	8	-14
O=C(Nc1ccccc1Cl)c1cnccn1	0	7	-8	-3	1	-4
O=c1[nH]cnc2nc(-c3ccccc3)c(-c3ccccc3)nc12	-2	8	-5	-1	9	-5
CCN(CC)Cc1c(O)c(Cl)cc2c(C)cc(=O)oc12	6	/	35*	/	10	6
CNc1nn(-c2cccc(Cl)c2)nc1N	8	-5	-7	99*	-2	-15
CCCOc1ccc(/C=C/c2[nH]c(=O)[nH]c(=O)c2[N+](=O)[O-])cc1OCC	4	-1	-6	12	6	4
CCNC(=S)/N=C(/Nc1ccccc1)Nc1nc(C)cc(C)n1	/	-2	-20	/	-12	30*
SMILES	IDE cell activ	IDE inh	CaV13 ICDI inh	ALR inh	PolyA inhibitor	PfM18AAP inh
COc1cccc(C2Nc3ccccc3C(=O)N2c2ccc(F)cc2)c1O (stereo unspecified)	3	3	-4	75	?	3
O=C(CCS(=O)(=O)Cc1ccccc1)N1CCN(c2ccccc2)CC1	8	4	-4	99*	6	10
O=C(c1ccccn1)N1CCCC(N2CCN(c3ccc(F)cc3)CC2)C1 (stereo unspecified)	3	-2	-2	97*	0	-1
COc1ccccc1NC(=O)c1ccc(N)cc1	0	2	-8	-12	14	0
Cc1sc2nc(CSCC(=O)Nc3ccc(C(=O)N(C)C)cc3)[nH]c(=O)c2c1C	-4	1	-7	99*	/	/
O=C(COC(=O)CN1C(=O)C2CCCCC2C1=O)Nc1c(Cl)cccc1Cl (stereo unspecified)	4	-6	-3	-3	/	/
